Test results: PubChem BioAssay AID1159580 (chemical genetic matrix, 2015)
The whole screen tested about 5,500 compounds, of which about 2,000 (36%) were called active. Roughly 18% stayed inconclusive and do not appear here. No stated cut-off is given here; in the data, active means normalized growth mostly below about 0.91 (no sharp cut-off); inconclusive means no clear call, values can overlap the other calls; inactive means mostly above about 0.92. Some of the results follow.

Test: chemical genetic growth profiling, strain panel (AID 1159580);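 further: tested at 20 µM; growth read once vehicle control cultures reached saturation at 30 °C; 1 = growth at the plate median or of vehicle wells; lower values mean less growth of the strain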
Details: S. cerevisiae deletion strains, growth OD

Measured: normalized growth

O=C(CCN1CCCCC1)c1ccc(-c2ccccc2)cc1
inactive: locus YAR019C, strain CDC15, active compounds read low 0.97 | locus YBL105C, strain PKC1, active compounds read low 0.975 | locus YBR135W, strain CKS1, active compounds read low 0.984 | locus YBR136W, strain MEC1, active compounds read low 0.981 | locus YBR160W, strain CDC28, active compounds read low 0.987 | locus YDL017W, strain CDC7, active compounds read low 0.982 | locus YDL028C, strain MPS1, active compounds read low 0.984 | locus YDL108W, strain KIN28, active compounds read low 0.979 | locus YDL132W, strain cdc53, active compounds read low 0.977 | locus YDL214C, strain PRR2, active compounds read low 0.909 | locus YDR052C, strain DBF4, active compounds read low 0.977 | locus YDR054C, strain cdc34, active compounds read low 0.966 | locus YDR226W, strain ADK1, active compounds read low 0.983 | locus YDR477W, strain SNF1, active compounds read low 0.785 | locus YER123W, strain YCK3, active compounds read low 0.892 | locus YER133W, strain GLC7, active compounds read low 0.961 | locus YFL009W, strain cdc4, active compounds read low 0.98 | locus YFL029C, strain CAK1, active compounds read low 0.978 | locus YFR003C, strain YPI1, active compounds read low 0.979 | locus YFR019W, strain FAB1, active compounds read low 0.961 | locus YFR028C, strain CDC14, active compounds read low 0.976 | locus YGR040W, strain KSS1, active compounds read low 0.839 | locus YGR052W, strain FMP48, active compounds read low 0.625 | locus YHR079C, strain IRE1, active compounds read low 0.691 | locus YHR082C, strain KSP1, active compounds read low 0.811 | locus YIL147C, strain SLN1, active compounds read low 0.977 | locus YJL095W, strain BCK1, active compounds read low 0.689 | locus YJL128C, strain PBS2, active compounds read low 0.866 | locus YJL157C, strain FAR1, active compounds read low 0.925 | locus YJR016C, strain ILV3, active compounds read low 0.98 | locus YJR066W, strain TOR1 (second series), active compounds read low 0.898 | locus YJR066W, strain TOR1, active compounds read low 0.733 | locus YKL067W, strain YNK1, active compounds read low 0.93 | locus YKL193C, strain SDS22, active compounds read low 0.976 | locus YLR133W, strain CKI1, active compounds read low 0.908 | locus YLR403W, strain SFP1, active compounds read low 0.755 | locus YML070W, strain DAK1, active compounds read low 0.909 | locus YMR001C, strain CDC5, active compounds read low 0.972 | locus YMR205C, strain PFK2 (second series), active compounds read low 0.941 | locus YMR277W, strain FCP1, active compounds read low 0.974 | locus YNL006W, strain LST8, active compounds read low 0.983 | locus YNL020C, strain ARK1, active compounds read low 0.822 | locus YNL161W, strain CBK1, active compounds read low 0.991 | locus YNL207W, strain RIO2, active compounds read low 0.971 | locus YNL222W, strain SSU72, active compounds read low 0.977 | locus YOL078W, strain AVO1, active compounds read low 0.98 | locus YOL136C, strain PFK27, active compounds read low 0.896 | locus YOR061W, strain CKA2, active compounds read low 0.805 | locus YOR119C, strain RIO1, active compounds read low 0.757 | locus YOR231W, strain MKK1, active compounds read low 0.782 | locus YOR329C, strain SCD5, active compounds read low 0.976 | locus YPL031C, strain PHO85, active compounds read low 0.79 | locus YPL153C, strain RAD53, active compounds read low 0.872 | locus YPL204W, strain HRR25, active compounds read low 0.889 | locus YPL209C, strain IPL1, active compounds read low 0.981 | locus YPR025C, strain CCL1, active compounds read low 0.982 | locus YPR106W, strain ISR1, active compounds read low 0.989 | locus YPR111W, strain DBF20, active compounds read low 0.97 | strain NNK1, active compounds read low 0.966 | strain TSCII, active compounds read low 0.97
active: locus YGR092W, strain DBF2, active compounds read low 0.193 | locus YHR030C, strain SLT2, active compounds read low 0.567 | locus YHR205W, strain SCH9, active compounds read low 0.471 | locus YKL048C, strain ELM1, active compounds read low 0.699 | locus YKL101W, strain HSL1, active compounds read low 0.454 | locus YLR113W, strain HOG1, active compounds read low 0.642 | locus YNL307C, strain MCK1 (second series), active compounds read low 0.246 | locus YPL256C, strain CLN2, active compounds read low 0.684
